Assay outcomes (PubChem BioAssay)
A selection: hits, their analogues and other compounds. The true share with any hit is near 2.6%.
TGFb SMAD3 inh = qHTS for Inhibitors of TGF-b; HepG2 CAGA-GFP TGF-b/SMAD3 reporter, GFP fluorescence, 18 h; TGF-beta stimulated, 500 pg/mL final; Potency, µM (titrated, usually from 46.1 µM), for the others: at the highest dose activity, negative = inhibition, hits mostly inhibitors; actives 1.2% (n = 410,000); AID 588855, 2011; note: potency is the fitted concentration of half-maximal effect; % is set by controls: 0 for no effect and ±100 for the full control effect; nearly all actives have a fitted effect of over 65% in size
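Inhibition was scored as loss of TGF-beta-induced (500 pg/mL final, 18 hours, 37 degrees C) GFP in HEPG2 cells carrying a CAGA-GFP reporter, in DMEM with 1% FBS. Well GFP was summed per cell; Activity was normalised to unstimulated and stimulated DMSO wells, then concentration-response fitting.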
HepG2 tox = qHTS for Inhibitors of TGF-b: Cytotox Counterscreen. actives 0.76% (n = 410,000). Potency, µM (top dose mostly 46.1 µM), inactives show at the top dose activity change, negative = cytotoxicity, actives largely listed as cytotoxic. HepG2 CAGA-GFP viability, ATP luminescence, 18 h; note: potency is the fitted concentration of half-maximal effect
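CellTiter-Glo luminescence gave cytotoxicity after 18 hours at 37 degrees C. The cells were HepG2 CAGA-GFP in 1% FBS DMEM, stimulated with 500 pg/mL TGF-beta after compound addition. %Activity was normalised to no-cell wells (complete cell-killing) and DMSO (no toxicity), and curves were fitted and classified.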
ATXN2 expr inh = Primary qHTS for Inhibitors of ATXN expression | Potency, µM (highest dose often 57 µM), inactives show at the top dose activity change, negative = inhibition, actives largely listed as inhibitors | actives 0.72% (n = 360,000) | HEK-293 ATXN2-luciferase reporter, luminescence, 24 h; note: potency is the fitted concentration of half-maximal effect; % is set by controls: 0 for no effect and ±100 for the full control effect; nearly all actives have a fitted effect of over 55% in size
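qHTS (up to 57 uM final) was run with 24 h compound exposure of reporter cells at 37 °C. Each well was multiplexed: SteadyGlo luminescence measured ATXN2-luciferase expression after a fluorogenic Gly-Phe-AFC viability readout (25 uM final).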
uPA generation = qHTS for Inhibitors of Cell Surface uPA Generation; actives 0.31% (n = 330,000); AID 540303, 2011; Potency, µM (series often up to 38.3 µM), for the others: at the highest dose activity change, negative = inhibition, usual class: inhibitors; cell surface uPA generation assay, qHTS; active = well fitted inhibition curve with a large enough effect; inconclusive = small, poorly fitted or top-dose-only effect; inactive = no such curve, though single readings can be large or run the other way; tested in mouse RAW 264.7 cells; note: potency is the fitted concentration of half-maximal effect; % is set by controls: 0 for no effect and ±100 for the full control effect; nearly all actives have a fitted effect of over 55% in size
Giardia killer = Small Molecules that selectively kill Giardia lamblia: qHTS; activity change, % at 7.66 µM, hits read low; actives 0.15% (n = 340,000); Giardia lamblia trophozoite viability; in the data active = activity change below about -80%; inconclusive = between about -30% and that limit;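 note: parasites exposed to compound for two days anaerobically before the ATP read; % is set by controls: 0 for no effect and ±100 for the full control effect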
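Killing of trophozoites was scored by loss of ATP luminescence after a 48 hrs anaerobic exposure to compounds at 37 deg C, using 100 cells per well.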
ATXN viability = Viability Counterscreen for Primary qHTS for Inhibitors of ATXN expression; S2 cells (HEK-293 line with an ATXN2-luciferase reporter) viability, CellTiter-Fluor protease fluorescence, 24 h; Potency, µM (highest dose often 56.7 µM), most hits filed as cytotoxic; actives 0.49% (n = 400,000); note: potency is the fitted concentration of half-maximal effect; nearly all actives have a fitted effect of over 40% in size
Starred values were filed as active, the others as inactive; i = inactive; ? = inconclusive; . = no result given; ! = not confirmed by another sample. Unless noted, calls come from the whole dose curve; as a rule, active = well fitted curve in the direction sought with a large enough effect; inconclusive = small, poorly fitted or top-dose-only effect, or another doubt; inactive = no such curve, though single readings can be large; an effect the other way counts as inactive or inconclusive.

SMILES | TGFb SMAD3 inh | HepG2 tox | ATXN2 expr inh | uPA generation | Giardia killer | ATXN viability
c1ccc2[nH]ccc2c1 | . | . | 10.9% | . | . | i
O=C(CSc1ccccc1)Nc1ccc(-c2nc3ccccc3[nH]2)cc1 | ? | 15.8µM* | 6.9% | 0.0% | -12.8 | i
CCN1CCN(Cc2ccc(NC(=O)c3ccc(C)c(NC(=O)c4cc(-c5ccc(Br)cc5)n[nH]4)c3)cc2C(F)(F)F)CC1 | ? | -96.4% | 31.6µM* | 12.6µM* | 28.8 | 25.1µM*
N#C/C(=C(/O)COC(=O)CSc1ccc2ccccc2c1)c1nc2ccccc2[nH]1 | -0.5% | 2.8% | ? | ? | -5.0 | 20µM*
C#CC(C)(CC)OC(=O)c1ccccc1C(=O)O (stereo not given) | . | . | 7.2% | . | . | i
COc1ccccc1Cc1c(-c2ccc(Cl)cc2)nc2c(C)cc(Br)cn12 | 14.1µM* | 12.6µM* | ? | . | . | ?
O=C1ON=C(c2ccccc2)/C1=C/c1ccc(-c2ccccc2[N+](=O)[O-])o1 | 20µM* | -36.8% | 7.5% | -6.1% | 0.7 | i
CCOc1ccccc1CNC(=O)C1CCN(c2nc3ccccc3nc2C(F)(F)F)CC1 | ? | -12.0% | 16.5% | . | . | i
O/N=C(/C[n+]1csc2ccccc21)c1ccccc1 | -11.4% | -26.5% | . | . | . | .
CC(=O)OCC(NC(=O)C(C)NC(=O)OC(C)(C)C)C1OC(n2cc(C)c(=O)[nH]c2=O)C(OC(C)=O)C1OC(C)=O (stereo not given) | -15.3% | -7.7% | . | . | 1.3 | .
NC(CO)c1csc(NC(=O)Nc2ccccc2Cc2ccccc2)n1 (stereo not given) | 15.5% | 4.0% | 1.4% | . | . | i
O=C(Nc1c(Cl)cncc1Cl)c1ccc(OC(F)F)c(OCC2CC2)c1 | . | . | -3.9% | . | . | .
CC(C=CC1=C(C)CCCC1(C)C)=CC=CC(C)=CC(=O)O | . | . | -17.4% | . | . | .
O=C1CC[C@@H](C(=O)NCC2Cc3cc(Cl)cc(-c4ccc5[nH]ccc5c4)c3O2)N1 (stereo not given in full) | . | . | . | . | . | i
COC(=O)c1cc(S(=O)(=O)N2CCOCC2)c(Cl)cc1N1CCOCC1 | ? | 2.1% | 4.1% | -1.9% | -12.6 | i
O=C(Nc1cccc(-c2nnc(-c3ccccc3)o2)c1)c1ccc(Br)o1 | ? | -45.2% | ? | ? | -13.4 | 35.5µM*
S=C(SSC(=S)N1CCOCC1)N1CCOCC1 | 0.562µM* | 0.708µM* | ? | . | . | ?
c1coc(CNc2nc(N3CCCCC3)nc3ccccc23)c1 | 10µM* | -44.6% | ? | -4.6% | 10.5 | ?
Cc1c(C(=O)N2CCCC2)sc2ncnc(NCCCN3CCOCC3)c12 | . | . | . | . | . | i
COc1ccc(-c2ncncc2-c2csc(C)n2)c(O)c1OC | 1.0% | -2.7% | 0.5% | -1.3% | 9.1 | i
Cc1ccc(C)c(NC(=S)N2CCN(c3cccc(C(F)(F)F)c3)CC2)c1 | 0.0% | -20.3% | -19.6% | -1.6% | 17.7 | i
COc1ccc(CNCC(O)(c2ccccc2)c2ccc(F)cc2)cc1 (stereo not given) | ? | -43.0% | -23.3% | -1.0% | 12.7 | i
Cc1ccc(C(=O)N(Cc2cc3cccc(C)c3nc2N2CCC(O)CC2)C2CC2)cc1 | . | . | . | . | . | i
CC(C)(C)c1ccc(CN2C3=NCCCN3c3ccccc32)cc1 | ? | 15.8µM* | ? | -17.7% | 3.3 | ?
COC(=O)c1ccc(C2NC(c3ccc4c(c3)OCO4)=CC(c3ccccc3O)N2)cc1 (stereo not given) | 11.2µM* | -49.0% | . | . | -20.4 | .
SMILES | TGFb SMAD3 inh | HepG2 tox | ATXN2 expr inh | uPA generation | Giardia killer | ATXN viability
CC(=O)Nc1cccc(C(=O)/C=C/c2ccc(C)cc2)c1 | ? | 12.6µM* | -4.7% | -9.9% | -5.2 | ?
Fc1ccc(/C=N/Nc2nccnc2Cl)cc1 | ? | 10µM* | 30.7% | -3.4% | -1.9 | i
Cc1ccc(CN2CCc3c(OCc4ccc(F)cc4)cccc3C2=O)cc1 | -100.9% | -33.6% | -32.5% | -7.4% | 1.6 | i
COc1cc(C(=O)N/N=C(\c2ccccc2)c2ccccn2)cc(OC)c1OC | -4.3% | -23.8% | 2.51µM* | ? | -3.9 | i
Cc1cc(O)c2c(O)c3c(O)cccc3cc2c1 | . | . | -2.2% | . | . | i
Cc1c(C(=O)O)c(O)cc2c1C(=O)c1c(O)c([C@H]3O[C@H](CO)[C@@H](O)[C@H](O)[C@H]3O)c(O)c(O)c1C2=O | 3.2% | 2.5% | . | . | . | .
COc1ccc(CNS(=O)(=O)c2ccc3c(c2)C(C)(C)C(=O)N3C)cc1OC | 5.2% | -3.9% | 4.6% | . | . | i
O=C(c1ccc([N+](=O)[O-])s1)N1CCN(c2cccc(Cl)c2)CC1 | 11.2µM* | -97.8% | -24.7% | ? | ? | ?
COC1=C(C(=O)O)N2C(=O)[C@@H](NC(=O)[C@H](N)C3=CCC=CC3)[C@H]2SC1 | . | . | . | . | . | i
Cc1ccc(-n2[nH]c(C)c(C=Nc3ccc(C)cn3)c2=O)cc1 | -18.7% | 3.98µM* | 3.2% | ? | -6.8 | i
C=CC(C)(C)c1c2occc2c(O)c2ccc(=O)oc12 | ? | -25.5% | -24.5% | 22.0% | -6.9 | ?
CC1(C)CC2C1CCC1(O)CC2(C)CCC1N(O)c1ccc(C(=O)NCCO)cn1 (stereo not given) | -24.5% | -38.6% | 28.2µM* | ? | -8.7 | ?
O=C1/C(=C\c2ccccc2)CN(C(=O)CCN2CCCCC2)C/C1=C/c1ccccc1 | 15.8µM* | -105.7% | ? | -13.9% | 9.1 | ?
Nc1cc2sc(-c3ccc(C(=O)O)cc3)nc2cc1Cl | -16.8% | -61.2% | -25.3% | -6.6% | ? | .
COc1ccc(C(=O)NCc2nnc(SC)n2-c2ccccc2C)c(OC)c1OC | . | . | . | . | . | i
CCCCCc1cc(=O)oc2c(C(CCN3CCCC(C)C3)c3ccc(OC)cc3)c(OC)cc(OC)c12 (stereo not given) | ? | 11.2µM* | ? | 4.9% | -0.1 | .
Cc1ccc(S(=O)(=O)c2nnn3c2nc(NC(C)C)c2sccc23)cc1 | 10µM* | 15.8µM* | . | . | . | .
CCN1CCN(Cc2ccc(NC(=O)c3cc(NC(=O)c4cnnc5ccccc45)cc(OC)c3)cc2C(F)(F)F)CC1 | ? | 17.8µM*! | ? | -1.0% | ? | ?
CCCCCCCCC1=NCCc2c1[nH]c1ccccc21 | ? | 15.8µM* | -34.4% | -1.4% | -24.5 | i
O=C(C[n+]1ccccc1Cl)c1ccc2ccccc2c1 | -2.8% | -0.1% | . | . | . | .
Cc1cc2ccc3ccccc3c2cc1CN(C)C | 15.8µM* | -39.3% | 28.5% | 0.3% | 3.1 | i
CC(=O)C(=Cc1ccc(Cl)cc1)C(=O)c1ccccc1 | ? | -64.0% | ? | . | . | 28.2µM*
CCN(C)c1ccc(/C=C/c2ccnc3ccccc23)cc1 | 81.6% | -13.8% | . | . | . | .
CC1=Nc2cc(C(=O)NCCc3ccc(Cl)cc3)ccc2Sc2c(C)ccc(C)c21 | 7.94µM* | -1.7% | 11.4% | . | . | ?
